For seven compounds, growth results are on record in PubChem BioAssay (NCI).

About 83,000 compounds went through this panel and 20% of them were active in at least one assay; those are over-represented in the sample as a whole.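 Compound tested at a single concentration for 48 hours in 96-well plates; a percent growth value below 10 was scored as active.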 Values without a mark were called inactive. Activity calls are given as the source filed them.

Common to all, as to assay: NCI-60 one-dose screen, 48 h (100 = growth as untreated, 0 = no growth, -100 = all killed)
Common to all, as to conditions: 10 µM unless noted

Test [1] deals with DU-145 prostate.
Test [2] has as its system K-562 leukemia.
Test [3] relates to MALME-3M melanoma.
Test [4] deals with MDA-MB-231 breast.
The test system of test [5] is RXF 393 renal.
The test system of test [6] is SF-268 CNS.
Test [7] relates to SF-295 CNS.
Test [8] deals with SF-539 CNS.
The test system of test [9] is UACC-257 melanoma.
In test [10] the test system is M14 melanoma.
The subject of test [11] is HCT-15 colon.
The subject of test [12] is HT29 colon.
Test [13] relates to SNB-75 CNS.
In test [14] the test system is SNB-19 CNS.
For test [15], the system named is U251 CNS.
Test [16] concerns PC-3 prostate.
The test system of test [17] is SK-MEL-5 melanoma.
In test [18] the test system is UACC-62 melanoma.
Test [19] deals with LOX IMVI melanoma.
For test [20], the system named is SK-MEL-28 melanoma.

As to `COc1cc2cc(C(=O)N3C[C@@H](CCl)c4c3cc(OC(=O)N(C)CCSSCCN3CCOCC3)c3ccccc43)[nH]c2c(OC)c1OC`, the growth in [1] was -10.3% (active); in [2], 2.13% (active); in test [3], -83.7% (active); in test [4], -20.2% (active); in test [5] it was -86.6% (active); in [6] it was 0.895% (active). In addition, the growth was -11.3% (active) in [7]; -72% (active) in test [8]; -8.65% (active) in [9]; -81.4% (active) in test [10]; -11.1% (active) in test [11]; -10% (active) in test [12]. Also, the growth in [13] was -74.6% (active); in test [14], -99.6% (active); in [15] it was -24.1% (active); in test [16], -12.2% (active); in test [17], -46.5% (active); in test [18], -80.3% (active). Further, the growth is -69.2% (active) in test [19] and -60.7% (active) in [20].

Turning to `CCCN(CCC)S(=O)(=O)c1ccc(C(=O)O)cc1.CCCN(CCC)S(=O)(=O)c1ccc(C(=O)O)cc1.[Cl][Pt+2][Cl].[NH2-].[NH2-]`, the growth in test [1] is 13.2%; in [2], 9.96% (active); in test [3], -98.1% (active); in test [4] it was -22.8% (active); in [5] it was -59.6% (active); in [6], 17.5%. Moreover, the growth in test [7] is 32.9%; in [8], 15.6%; in [9], -0.891% (active); in test [10], 33%; in test [11] it was 87.8%; in test [12] it was 42%. For the same compound, the growth in test [13] is 1.96% (active); in test [14] it was 26.7%; in [15], -27.5% (active); in [16] it was 39.7%; in test [17], -91.2% (active); in test [18], -90.2% (active). In addition, the growth in test [19] is -9.75% (active); in test [20], 1.28% (active).

For the compound `Cc1nn(-c2ccccc2)c2nc(C)n(CC(=O)N/N=C/c3ccccc3O)c(=O)c12`, the growth was 48.9% in [1]; 18.4% in test [2]; 47.4% in test [3]; 34.2% in [4]; 25.9% in test [5]; 47.6% in [6]. Moreover, the growth in [7] is 23.6%; in test [8], 21.8%; in [9], 2.59% (active); in test [10], 2.09% (active); in test [11], 26.7%; in test [12], 41.2%. Further, the growth was 76.1% in [13]; 36.5% in test [14]; 28.7% in [15]; 46.8% in test [16]; -2.79% (active) in test [17]; 3.15% (active) in test [18]. For the same compound, the growth is 4.1% (active) in test [19] and 37.9% in test [20].

With `CC[C@]12C=CCN3CC[C@]4(C(=C(C(=O)OC)C1)Nc1cc(OC)c([C@@H]5[C@H]6O[C@H]6[C@@]6(CC)CC(C(=O)OC)=C7Nc8cc(OC)ccc8[C@@]78CCN5[C@@H]68)cc14)[C@@H]32`, the growth is 70.2% in test [1]; 13.7% in [2]; 44.4% in [3]; 52.6% in test [4]; 48.1% in test [5]; 57.3% in test [6]. The growth was 53.8% in test [7]; 61.4% in [8]; 75.2% in [9]; 60.2% in [10]; 24.8% in test [11]; 58.9% in test [12]. In addition, the growth in test [13] was 50%; in test [14], 58.2%; in test [15] it was 48.4%; in test [16] it was 18.7%; in [17] it was 27.9%; in test [18], 42.9%. The growth in test [19] was 15.5%; in test [20], 82.5%.

Turning to `CCOc1ccccc1[C@H]1C(C(=O)c2ccc(Cl)cc2)C2(N[C@@H]1c1ccccc1)C(=O)Nc1ccccc12` (stereo not given in full), the growth in test [1] is 31%; in test [2], 0.16% (active); in [3], -15.9% (active); in test [4] it was 2.23% (active); in test [5], -66.5% (active); in [6] it was 43.9%. Moreover, the growth is 9.84% (active) in [7]; 28% in [8]; 55.3% in test [9]; 15.2% in [10]; 7.49% (active) in test [11]; -0.161% (active) in test [12]. The growth is 46.9% in test [13]; 27% in test [14]; 29.9% in [15]; 7.19% (active) in test [16]; -90.7% (active) in [17]; -4.32% (active) in [18]. For the same compound, the growth is -48.1% (active) in [19] and 40.8% in test [20].

Turning to `Cc1ccc(N=Nc2c(N)nn3c(-c4cc5ccccc5oc4=O)ccnc23)cc1`, the growth in test [1] was 43.7%; in [2], 40.7%; in [3], 67.1%; in test [4], 30.7%; in [5] it was 7.4% (active); in [6], 56.8%. In addition, the growth in test [7] is 57.4%; in [8] it was -3.24% (active); in test [9], 90.3%; in [10] it was 46.6%; in [11], 40.6%; in test [12] it was 30.2%. In addition, the growth in test [13] is 93.7%; in [14] it was 32.2%; in test [15], 43%; in test [16], 54.6%; in test [17] it was 42.4%; in test [18], 82.3%. Moreover, the growth in test [19] was 36%; in test [20], 44.7%.

On to `Cc1cc(=O)oc2cc(OCC(O)CNN3C(=O)c4cccc5c(N6CCN(C)CC6)ccc(c45)C3=O)ccc12` (stereo not given), for which the growth in test [1] is 96.6%; in [2], 80.4%; in test [3], 14.5%; in [4], 89.3%; in test [5] it was 82.3%; in test [6], 91.4%. Further, the growth in test [7] is 108%; in test [8] it was 81.2%; in test [9], 72.9%; in test [10], 89.7%; in test [11], 91%; in test [12], 89.6%. The growth in test [13] is 82.4%; in test [14] it was 96.2%; in [15] it was 103%; in [16], 105%; in test [17], 102%; in [18], 79.2%. For the same compound, the results for the growth in test [19] and in test [20] were 71% and -17.3% (active), respectively.
